# Measured values reported in PubChem BioAssay (NCI).
# This is part of a sample that, as a whole, favours compounds with a hit. Of some 79,000 tested, about 15% had one in any assay. A number with no mark means an inactive call. Activity calls are given as the source filed them. Rule as the data show it: active = growth inhibition above about 70%; inactive = the rest.
# Assays:
# [1] = NCI Yeast Anticancer Drug Screen. Data for the wt1 strain (AID 149);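 also: 0% = growth of vehicle-treated wt1 cultures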; details: S. cerevisiae wt1 strain (SPY 50644) growth inhibition, stronger effect = higher value
# Procedure, shortened: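 Readout: yeast growth inhibition, normalised to vehicle controls, in the wt1 strain exposed to test compounds.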
# [2] = NCI Yeast Anticancer Drug Screen. Data for the rad50EPP+ strain (AID 151);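 also: 0% = growth of vehicle-treated control cultures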; details: S. cerevisiae rad50 mutant strain, stronger effect = higher value
# Procedure, shortened: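 Growth inhibition read against vehicle controls in rad50EPP+ yeast, a strain altered in DNA damage repair, after compound exposure.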
# [3] = NCI Yeast Anticancer Drug Screen. Data for the mgt1 strain (AID 153); details: S. cerevisiae mgt1 mutant growth inhibition, stronger effect = higher value
# Procedure, shortened: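 mgt1 yeast grown with test compound; read-out is growth inhibition versus vehicle-treated cultures.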
# [4] = NCI Yeast Anticancer Drug Screen. Data for the rad50 strain (AID 155);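 also: 0% = growth of vehicle-only cultures of the same strain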; details: S. cerevisiae rad50 strain growth inhibition, stronger effect = higher value
# Procedure, shortened: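 Compounds were tested on a yeast strain with an engineered DNA damage repair alteration; the reported value is growth inhibition normalised to vehicle treatment.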
# [5] = NCI Yeast Anticancer Drug Screen. Data for the mec2-1 strain (AID 157); details: S. cerevisiae mec2-1 strain, stronger effect = higher value
# Procedure, shortened: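 Yeast mec2-1 mutant treated with compound. Readout: growth inhibition vs vehicle controls.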
# [6] = NCI Yeast Anticancer Drug Screen. Data for the rad14 strain (AID 159);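 also: 0% = growth of vehicle-treated control cultures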; details: S. cerevisiae rad14 strain growth inhibition, stronger effect = higher value
# Procedure, shortened: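 Compound-treated yeast with a defined DNA-repair lesion; growth inhibition normalised to vehicle-treated cultures.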
# [7] = NCI Yeast Anticancer Drug Screen. Data for the sgs1 mgt1 strain (AID 161);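 also: 0% = growth of cultures given vehicle only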; details: S. cerevisiae sgs1 mgt1 strain, stronger effect = higher value
# Procedure, shortened: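 Inhibition of yeast growth, normalised to vehicle-treated controls, is reported for a strain bearing genetic alterations in DNA damage repair.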
# [8] = NCI Yeast Anticancer Drug Screen. Data for the CLN2oe strain (AID 163);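 also: 0% = growth of vehicle-only control cultures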; details: S. cerevisiae CLN2oe strain, stronger effect = higher value
# Procedure, shortened: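 Read-out: yeast growth inhibition, expressed relative to vehicle-only controls. The strain bears an engineered cell-cycle alteration.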
# [9] = NCI Yeast Anticancer Drug Screen. Data for the cln2 rad14 strain (AID 165);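 also: 0% = growth equal to vehicle treated cultures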; details: S. cerevisiae cln2 rad14 strain, stronger effect = higher value
# Procedure, shortened: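 cln2 rad14 yeast strain; compound exposure; growth inhibition read vs vehicle controls.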
# [10] = NCI Yeast Anticancer Drug Screen. Data for the bub3 strain (AID 167); details: S. cerevisiae bub3 mutant strain, stronger effect = higher value
# Procedure, shortened: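 Growth of a checkpoint-deficient yeast mutant is measured after compound exposure. Values represent inhibition relative to vehicle.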
# [11] = NCI Yeast Anticancer Drug Screen. Data for the wt2 strain (AID 169);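 also: 0% = growth of vehicle-treated yeast cultures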; details: S. cerevisiae wt2 strain growth inhibition, stronger effect = higher value
# Procedure, shortened: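 Read-out: growth inhibition versus vehicle-treated control cultures after compound exposure of the yeast strain.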
# [12] = NCI Yeast Anticancer Drug Screen. Data for the mlh1 strain (AID 171);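 also: 0% = growth of vehicle-treated control cultures of the same strain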; details: S. cerevisiae mlh1 strain growth inhibition, stronger effect = higher value
# Procedure, shortened: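 Read-out: growth inhibition versus vehicle controls. Strain: engineered yeast with a defined DNA repair or cell cycle defect, compound-treated.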
# [13] = NCI Yeast Anticancer Drug Screen. Data for the sgs1 strain (AID 173);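 also: 0% = growth of vehicle-only control cultures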; details: S. cerevisiae sgs1 mutant, stronger effect = higher value
# Procedure, shortened: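 Read-out: yeast growth inhibition relative to vehicle controls, following compound exposure of a strain with a defined DNA repair/cell cycle alteration.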
# [14] = NCI Yeast Anticancer Drug Screen. Data for the mlh1 rad18 strain (AID 175); details: S. cerevisiae mlh1 rad18 strain growth inhibition, stronger effect = higher value
# Procedure, shortened: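 Yeast w/ defined DNA-repair lesions; compound exposure; growth vs vehicle controls → % inhibition.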
# [15] = NCI Yeast Anticancer Drug Screen. Data for the rad18 strain (AID 177); details: S. cerevisiae rad18 mutant growth inhibition, stronger effect = higher value
# Procedure, shortened: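 Readout: growth inhibition vs vehicle controls. Cells: genetically altered yeast strain, DNA repair defect.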
# [16] = at 5.0 µM (retest, dose inferred, filed as 0.5)
# [17] = at 50.0 µM (retest, dose inferred, filed as 5.0)
smiles,measurement,setting,value
CCOC(=O)C1C2c3ccccc3C(c3ccccc32)C1C(=O)OCC (stereo unspecified),growth inhibition,[1]; at 1.2 µM,-1%
same,growth inhibition,[1]; at 3.7 µM,-2%
same,growth inhibition,[1]; at 11.0 µM,-1%
same,growth inhibition,[1]; at 33.0 µM,2%
same,growth inhibition,[1]; at 100.0 µM,79% (active)
same,growth inhibition,[2]; at 1.2 µM,-1%
same,growth inhibition,[2]; at 3.7 µM,-2%
same,growth inhibition,[2]; at 11.0 µM,2%
same,growth inhibition,[2]; at 33.0 µM,-2%
same,growth inhibition,[2]; at 100.0 µM,1%
same,growth inhibition,[3]; at 1.2 µM,-1%
same,growth inhibition,[3]; at 3.7 µM,1%
same,growth inhibition,[3]; at 11.0 µM,4%
same,growth inhibition,[3]; at 33.0 µM,7%
same,growth inhibition,[3]; at 100.0 µM,93% (active)
same,growth inhibition,[4]; at 1.2 µM,3%
same,growth inhibition,[4]; at 3.7 µM,3%
same,growth inhibition,[4]; [16],13%
same,growth inhibition,[4]; at 11.0 µM,8%
same,growth inhibition,[4]; at 33.0 µM,15%
same,growth inhibition,[4]; [17],77% (active)
same,growth inhibition,[4]; at 50.0 µM,17.3%
same,growth inhibition,[4]; at 100.0 µM,91% (active)
same,growth inhibition,[5]; at 1.2 µM,-1%
same,growth inhibition,[5]; at 3.7 µM,1%
same,growth inhibition,[5]; [16],-8%
same,growth inhibition,[5]; at 11.0 µM,3%
same,growth inhibition,[5]; at 33.0 µM,6%
same,growth inhibition,[5]; [17],1%
same,growth inhibition,[5]; at 50.0 µM,74.7% (active)
same,growth inhibition,[5]; at 100.0 µM,89% (active)
same,growth inhibition,[6]; at 1.2 µM,5%
same,growth inhibition,[6]; at 3.7 µM,7%
same,growth inhibition,[6]; at 11.0 µM,12%
same,growth inhibition,[6]; at 33.0 µM,16%
same,growth inhibition,[6]; at 100.0 µM,90% (active)
same,growth inhibition,[7]; [16],2%
same,growth inhibition,[7]; [17],89% (active)
same,growth inhibition,[7]; at 50.0 µM,80.2% (active)
same,growth inhibition,[8]; at 1.2 µM,7%
same,growth inhibition,[8]; at 3.7 µM,7%
same,growth inhibition,[8]; at 11.0 µM,19%
same,growth inhibition,[8]; at 33.0 µM,30%
same,growth inhibition,[8]; at 100.0 µM,93% (active)
same,growth inhibition,[9]; [16],-4%
same,growth inhibition,[9]; [17],28%
same,growth inhibition,[9]; at 50.0 µM,56.7%
same,growth inhibition,[10]; at 1.2 µM,0%
same,growth inhibition,[10]; at 3.7 µM,8%
same,growth inhibition,[10]; [16],18%
same,growth inhibition,[10]; at 11.0 µM,11%
same,growth inhibition,[10]; at 33.0 µM,17%
same,growth inhibition,[10]; [17],60%
same,growth inhibition,[10]; at 50.0 µM,49%
same,growth inhibition,[10]; at 100.0 µM,76% (active)
same,growth inhibition,[11]; at 1.2 µM,-12%
same,growth inhibition,[11]; at 3.7 µM,-11%
same,growth inhibition,[11]; at 11.0 µM,7%
same,growth inhibition,[11]; at 33.0 µM,6%
same,growth inhibition,[11]; at 100.0 µM,95% (active)
same,growth inhibition,[12]; at 1.2 µM,-1%
same,growth inhibition,[12]; at 3.7 µM,6%
same,growth inhibition,[12]; at 11.0 µM,7%
same,growth inhibition,[12]; at 33.0 µM,16%
same,growth inhibition,[12]; at 100.0 µM,86% (active)
same,growth inhibition,[13]; at 1.2 µM,-9%
same,growth inhibition,[13]; at 3.7 µM,-19%
same,growth inhibition,[13]; at 11.0 µM,12%
same,growth inhibition,[13]; at 33.0 µM,19%
same,growth inhibition,[13]; at 100.0 µM,97% (active)
same,growth inhibition,[14]; [16],16%
same,growth inhibition,[14]; [17],87% (active)
same,growth inhibition,[14]; at 50.0 µM,53.1%
same,growth inhibition,[15]; at 1.2 µM,1%
same,growth inhibition,[15]; at 3.7 µM,8%
same,growth inhibition,[15]; at 11.0 µM,9%
same,growth inhibition,[15]; at 33.0 µM,11%
same,growth inhibition,[15]; at 100.0 µM,91% (active)
Oc1cccc2nc3ccccc3nc12,growth inhibition,[1]; at 1.2 µM,-55%
same,growth inhibition,[1]; at 3.7 µM,-46%
same,growth inhibition,[1]; at 11.0 µM,-30%
same,growth inhibition,[1]; at 33.0 µM,1%
same,growth inhibition,[1]; at 100.0 µM,88% (active)
same,growth inhibition,[2]; at 1.2 µM,-47%
same,growth inhibition,[2]; at 3.7 µM,-31%
same,growth inhibition,[2]; at 11.0 µM,6%
same,growth inhibition,[2]; at 33.0 µM,63%
same,growth inhibition,[2]; at 100.0 µM,96% (active)
same,growth inhibition,[3]; at 1.2 µM,-22%
same,growth inhibition,[3]; at 3.7 µM,-14%
same,growth inhibition,[3]; at 11.0 µM,6%
same,growth inhibition,[3]; at 33.0 µM,20%
same,growth inhibition,[3]; at 100.0 µM,91% (active)
same,growth inhibition,[4]; at 1.2 µM,-4%
same,growth inhibition,[4]; at 3.7 µM,-8%
same,growth inhibition,[4]; [16],-14%
same,growth inhibition,[4]; at 11.0 µM,5%
same,growth inhibition,[4]; at 33.0 µM,54%
same,growth inhibition,[4]; [17],73% (active)
same,growth inhibition,[4]; at 50.0 µM,65.4%
same,growth inhibition,[4]; at 100.0 µM,95% (active)
same,growth inhibition,[5]; at 1.2 µM,-48%
same,growth inhibition,[5]; at 3.7 µM,-44%
same,growth inhibition,[5]; [16],9%
same,growth inhibition,[5]; at 11.0 µM,-33%
same,growth inhibition,[5]; at 33.0 µM,24%
same,growth inhibition,[5]; [17],47%
same,growth inhibition,[5]; at 50.0 µM,68.5%
same,growth inhibition,[5]; at 100.0 µM,94% (active)
same,growth inhibition,[6]; at 1.2 µM,-31%
same,growth inhibition,[6]; at 3.7 µM,-32%
same,growth inhibition,[6]; at 11.0 µM,-27%
same,growth inhibition,[6]; at 33.0 µM,19%
same,growth inhibition,[6]; at 100.0 µM,92% (active)
same,growth inhibition,[7]; [16],-4%
same,growth inhibition,[7]; [17],29%
same,growth inhibition,[7]; at 50.0 µM,21%
same,growth inhibition,[8]; at 1.2 µM,-27%
same,growth inhibition,[8]; at 3.7 µM,-14%
same,growth inhibition,[8]; at 11.0 µM,-22%
same,growth inhibition,[8]; at 33.0 µM,6%
same,growth inhibition,[8]; at 100.0 µM,93% (active)
same,growth inhibition,[9]; [16],1%
same,growth inhibition,[9]; [17],13%
same,growth inhibition,[9]; at 50.0 µM,35.4%
same,growth inhibition,[10]; at 1.2 µM,-31%
same,growth inhibition,[10]; at 3.7 µM,-28%
same,growth inhibition,[10]; [16],-3%
same,growth inhibition,[10]; at 11.0 µM,-16%
same,growth inhibition,[10]; at 33.0 µM,-4%
same,growth inhibition,[10]; [17],35%
same,growth inhibition,[10]; at 50.0 µM,47.2%
same,growth inhibition,[10]; at 100.0 µM,94% (active)
same,growth inhibition,[11]; at 1.2 µM,-48%
same,growth inhibition,[11]; at 3.7 µM,-44%
same,growth inhibition,[11]; at 11.0 µM,-39%
same,growth inhibition,[11]; at 33.0 µM,-9%
same,growth inhibition,[11]; at 100.0 µM,75% (active)
same,growth inhibition,[12]; at 1.2 µM,-58%
same,growth inhibition,[12]; at 3.7 µM,-33%
same,growth inhibition,[12]; at 11.0 µM,-27%
same,growth inhibition,[12]; at 33.0 µM,12%
same,growth inhibition,[12]; at 100.0 µM,92% (active)
same,growth inhibition,[13]; at 1.2 µM,-43%
same,growth inhibition,[13]; at 3.7 µM,-44%
same,growth inhibition,[13]; at 11.0 µM,-41%
same,growth inhibition,[13]; at 33.0 µM,-18%
same,growth inhibition,[13]; at 100.0 µM,86% (active)
same,growth inhibition,[14]; [16],-41%
same,growth inhibition,[14]; [17],58%
same,growth inhibition,[14]; at 50.0 µM,64.5%
same,growth inhibition,[15]; at 1.2 µM,-29%
same,growth inhibition,[15]; at 3.7 µM,-26%
same,growth inhibition,[15]; at 11.0 µM,-14%
same,growth inhibition,[15]; at 33.0 µM,27%
same,growth inhibition,[15]; at 100.0 µM,93% (active)
